Hits are enriched below; roughly 1.2% of the tested compounds scored in any of these assays.
LRH-1 inv ag = NR5A2 inverse agonism in reporter assay. inhibition, % at 3.6 µM. O00482. HEK293T StAR-luciferase reporter, LRH-1 transfected, 24 h. 360,000 compounds, 0.13% hits;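 active = inhibition above the mean inhibition of all tested compounds plus 3 SD, cut at about 73% in these data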
COUP-TFII inh = inhibitors of human COUP-TFII (NR2F2) | P24468 | 370,000 compounds, 0.7% hits | inhibition, % at 8.6 µM | HEK293T NGFI-A luciferase reporter, luminescence;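 active = inhibition above a per-plate cutoff, mean inhibition of test wells between control levels plus 3 SD, cut at about 38% in these data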;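 also: cells cotransfected with COUP-TFII expression vector driving the NGFI-A reporter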
SRC3 inh = human NCOA3 inhibition; HEK293 GAL4-SRC3 luciferase reporter, luminescence; inhibition, % at 3.6 µM; Q9Y6Q9; 360,000 compounds, 0.17% hits;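 active = inhibition above a per-campaign cutoff, the mean of all compounds plus 3 SD, cut at about 60% in these data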;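 also: higher means less SRC3-driven luciferase light from the GAL4 reporter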
Target sequence (Q9Y6Q9 whole entry, looked up, the tested form may be a part): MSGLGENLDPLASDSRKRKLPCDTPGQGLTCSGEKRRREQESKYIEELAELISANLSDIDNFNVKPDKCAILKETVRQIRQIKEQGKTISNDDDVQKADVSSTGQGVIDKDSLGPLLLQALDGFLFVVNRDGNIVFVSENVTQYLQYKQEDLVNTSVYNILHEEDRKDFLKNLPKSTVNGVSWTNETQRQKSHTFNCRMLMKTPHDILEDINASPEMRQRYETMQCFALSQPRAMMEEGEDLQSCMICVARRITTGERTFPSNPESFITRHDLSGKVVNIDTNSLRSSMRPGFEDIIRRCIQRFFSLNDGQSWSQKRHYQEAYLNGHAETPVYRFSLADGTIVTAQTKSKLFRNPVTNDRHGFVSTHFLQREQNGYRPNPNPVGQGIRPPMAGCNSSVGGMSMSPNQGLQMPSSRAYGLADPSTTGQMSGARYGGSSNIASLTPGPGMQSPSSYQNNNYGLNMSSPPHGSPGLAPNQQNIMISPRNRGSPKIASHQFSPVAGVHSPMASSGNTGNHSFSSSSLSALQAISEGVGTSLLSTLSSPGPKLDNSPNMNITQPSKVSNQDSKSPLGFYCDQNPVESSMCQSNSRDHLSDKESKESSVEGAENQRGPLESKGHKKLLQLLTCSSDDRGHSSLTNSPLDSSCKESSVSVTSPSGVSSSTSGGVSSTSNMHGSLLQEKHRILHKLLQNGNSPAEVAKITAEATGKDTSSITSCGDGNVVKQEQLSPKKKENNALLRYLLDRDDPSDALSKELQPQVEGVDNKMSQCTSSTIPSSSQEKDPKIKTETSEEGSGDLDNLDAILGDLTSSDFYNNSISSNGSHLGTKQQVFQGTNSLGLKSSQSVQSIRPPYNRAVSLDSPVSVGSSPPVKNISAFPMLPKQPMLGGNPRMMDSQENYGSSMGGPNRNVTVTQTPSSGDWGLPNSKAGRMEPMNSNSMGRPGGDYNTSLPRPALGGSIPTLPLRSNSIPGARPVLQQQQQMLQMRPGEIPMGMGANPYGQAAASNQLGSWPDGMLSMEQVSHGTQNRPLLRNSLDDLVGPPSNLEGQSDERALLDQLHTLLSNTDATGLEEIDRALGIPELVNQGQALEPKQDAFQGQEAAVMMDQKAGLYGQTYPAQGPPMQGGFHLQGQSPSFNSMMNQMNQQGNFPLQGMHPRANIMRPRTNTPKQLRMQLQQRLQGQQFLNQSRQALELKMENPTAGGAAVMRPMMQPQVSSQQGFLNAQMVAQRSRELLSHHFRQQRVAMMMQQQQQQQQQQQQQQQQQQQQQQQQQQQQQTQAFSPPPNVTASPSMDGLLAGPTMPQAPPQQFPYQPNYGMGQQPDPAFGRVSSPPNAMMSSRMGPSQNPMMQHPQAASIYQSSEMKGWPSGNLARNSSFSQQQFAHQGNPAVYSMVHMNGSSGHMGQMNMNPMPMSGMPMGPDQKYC
SRC2 inh = inhibits human steroid receptor coactivator 2. inhibition, % at 9 µM. HEK293 GAL4-SRC2 luciferase reporter, luminescence. AID 651957. 370,000 compounds, 0.17% hits;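 active = inhibition above the mean inhibition of all tested compounds plus 3 SD, set per campaign, cut at about 52% in these data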
NCOA1 inh = inhibitors of human steroid receptor coactivator 1 (SRC1); Q15788; HEK293 GAL4-SRC1 luciferase reporter, luminescence; inhibition, % at 3.6 µM; 360,000 compounds, 0.12% hits; AID 588354;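 active = inhibition above the campaign mean plus 3 SD, with each screening campaign given its own cutoff, cut at about 60% in these data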
Efflux pump mplx = inhibitors of Candida antifungal efflux pumps expressed in yeast; S. cerevisiae Candida pump triplex, Nile Red efflux; inhibition, % at 10 µM; 330,000 compounds, 0.44% hits; AID 485275;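 active = plate passing quality check with inhibition over a set limit, or well fluorescence over plate mean plus 4 SD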;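 also: Nile Red retained in pooled yeast measured as flow cytometry median fluorescence; higher means more Nile Red kept so more efflux inhibition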
Gal4-VP16 ctr = VP16 inhibition counter-screen for COUP-TFII | shares compounds with COUP-TFII inh | HEK293 Gal4-VP16 luciferase reporter, luminescence | inhibition, % at 8.5 µM | 2,500 compounds, 25% hits; in the data active = inhibition above about 13%
COUP-TFII conf = confirmation of human COUP-TFII (NR2F2) inhibitors; 2,500 compounds, 45% hits; shares compounds with COUP-TFII inh; inhibition, % at 8.5 µM; HEK293 NGFI-A luciferase reporter, luminescence;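 active = mean inhibition over three repeats above a set limit taken from the earlier primary screen, cut at about 38% in these data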
Hits are given with their value; - = inactive; . = no result shown.

SMILES | LRH-1 inv ag | COUP-TFII inh | SRC3 inh | SRC2 inh | NCOA1 inh | Efflux pump mplx | Gal4-VP16 ctr | COUP-TFII conf
CCCc1[nH]nc2c1C1(C(=O)N(Cc3ccccc3)c3ccccc31)C(C(=O)OC)=C(N)O2 (stereo unspecified) | - | - | - | - | - | - | . | .
CCN1/C(=C/C=C/C2=[N+](CC)c3ccccc3C2(C)C)C(C)(C)c2ccccc21 | 98.5 | 92.0 | 82.3 | - | 71.7 | . | 42.4 | 90.0
CC(O)C1C=CC=CC(=O)OC2CC3OC4C5OC5(C)C(O)CC4(COC(=O)C(O)C(C)CCO1)C2(C)C31CO1 (stereo unspecified) | 100.2 | 92.0 | 94.4 | 72.6 | 95.8 | . | 24.7 | 92.3
CCCOC(=O)c1ccc(-[n+]2c(-c3ccccc3)cc(-c3ccccc3)cc2-c2ccccc2)cc1 | - | 54.9 | - | - | - | - | 22.5 | 48.1
COC(=O)C1=C(c2ccc(-c3ccccc3)c(F)c2)C[C@@H]2CC[C@H]1N2C(=O)N1CCC(O)CC1 | - | - | - | - | - | - | . | .
CC1=CC2OC3CC4OC(=O)C=CC=CC(=O)OCCC(C)C(O)C(=O)OCC2(CC1)C4(C)C31CO1 (stereo unspecified) | 98.7 | 90.0 | 94.3 | 71.0 | 95.0 | . | 16.6 | 87.0
C=C(C=O)CC1CC(O)[C@]2(C)OC3CC4OC5C[C@]6(C)O[C@]7(C)CCC8OC9C[C@]%10(C)OC%11C(C)=CC(=O)OC%11CC%10OC9C[C@@H](C)C8OC7CC6O[C@]5(C)C/C=C\C4OC3CC2O1 (stereo partly specified) | . | 76 | . | . | . | . | - | -
C[C@]12CCC3C(CC[C@H]4C[C@@H](O)CC[C@]34C)[C@H]1C=CC2=O (stereo partly specified) | - | - | - | - | - | - | . | .
CC1CCOC(=O)C=CC=CC(=O)OC2CC3OC4C5OC5(C)C(O)CC4(COC(=O)C1O)C2(C)C31CO1 (stereo unspecified) | 98.3 | 92.0 | 93.4 | 72.9 | 95.6 | . | 22.6 | 88.8
CCCN1CCc2cccc3c2[C@H]1Cc1ccc(O)c(O)c1-3 | - | . | - | . | - | - | . | .
N#CC(C#N)=Cc1ccc(C=C(C#N)C#N)cc1 | - | - | - | - | - | . | . | .
COc1ccc(C(c2nnnn2-c2ccc(OC)cc2)N2CCC(n3c(=O)[nH]c4ccccc43)CC2)cc1 (stereo unspecified) | - | - | - | - | - | . | . | .
CC12CCC(O)CC1CCC1C2CCC2(C)C(C3=CC(=O)OC3)CCC12O (stereo unspecified) | 98.7 | 71.6 | 83.9 | - | 82.1 | . | 45.3 | 71.6
COc1ccc(Cc2c(O)[nH]c(=S)[nH]c2=O)cc1 | - | - | - | - | - | - | . | .
CC1CCC/C=C/C2CC(O)CC2C(O)/C=C/C(=O)O1 (stereo unspecified) | 76.9 | 59.3 | - | - | - | - | - | -
C=C1C(=O)O[C@@H]2C[C@@H](C)[C@@H]3C=CC(=O)[C@@]3(C)[C@@H](OC(=O)CC(=O)O[C@H]3[C@@H]4C(=C)C(=O)O[C@@H]4C[C@@H](C)[C@@H]4C=CC(=O)[C@]43C)[C@H]12 | 87 | 98 | 74 | 94 | 66 | - | 96 | 109
COC(=O)C1=C(c2ccc(-c3ccccc3)c(F)c2)C[C@@H]2CC[C@H]1N2C(=O)N1CCCCC1 | - | 63.9 | - | - | - | - | 20.2 | 53.6
COc1ccc(Cc2nccc3cc(OC)c(OC)cc23)cc1OC | - | 39.7 | - | - | - | - | - | -
C[C@H]1CCC[C@H](O)CCCCCc2cc(O)cc(O)c2C(=O)O1 | - | - | - | - | - | - | . | .
C=C(CC1CC(O)[C@]2(C)OC3CC4OC5C[C@]6(C)O[C@]7(C)CCC8OC9C[C@]%10(C)OC%11C(C)=CC(=O)OC%11CC%10OC9C[C@@H](C)C8OC7CC6O[C@]5(C)C/C=C\C4OC3CC2O1)C(=O)O (stereo partly specified) | - | - | - | - | - | - | . | .
CC1=CC2OC3CC4OC(=O)C=CC=CC(C(C)O)OCC(O)C5(C)OC5C(=O)OCC2(CC1O)C4(C)C31CO1 (stereo unspecified) | 97.8 | 91.7 | 92.6 | 64.7 | 95.9 | . | 18.7 | 89.3
COc1ccc(-n2nnnc2C(c2cc3ccccc3o2)N2CCC(n3c(=O)[nH]c4ccccc43)CC2)cc1 (stereo unspecified) | - | 98.9 | - | - | - | . | - | 60.3
O=C(O)c1ccc(-[n+]2c(-c3ccccc3)cc(-c3ccccc3)cc2-c2ccccc2)cc1 | - | - | - | - | - | - | . | .
CCOC(=O)[C@]12Cc3ccc(C)cc3[C@H]1N(C1CCCCC1)C(=O)c1cc(OC)ccc12 | - | 52 | . | - | . | . | 23 | -
CC1CCCC(NC(=O)CNC(=S)N2CC3CC(C2)c2cccc(=O)n2C3)C1C (stereo unspecified) | - | - | - | - | - | - | . | .
SMILES | LRH-1 inv ag | COUP-TFII inh | SRC3 inh | SRC2 inh | NCOA1 inh | Efflux pump mplx | Gal4-VP16 ctr | COUP-TFII conf
OC(CN1CCCCC1)c1c[nH]c2ccccc12 (stereo unspecified) | - | - | - | - | - | - | . | .
COCCNC(=O)N1[C@H]2CC[C@@H]1C(C(=O)OC)=C(c1ccc(-c3ccccc3)c(F)c1)C2 | - | 49.7 | - | - | - | - | - | -
CSc1ncc(/C=C2/C(=O)NC(=O)N(c3ccc(C(C)C)cc3)C2=O)cn1 | - | - | - | - | - | - | . | .
CCC(C)(O)C(=O)OC1C(=O)OC2CC3C(C)=CC(O)C(O)C3(C)C3C4(O)OCC23C1C(C)C4O (stereo unspecified) | 97 | 75 | 71 | - | - | . | - | 62
CCOC(=O)c1c(-n2c(C)cc(/C=C3\C(=O)NC(=O)N(C)C3=O)c2C)sc2c1CCCC2 | - | - | - | - | - | - | . | .
CCC(COC(=O)NC)NC(=O)Oc1ccccc1 (stereo unspecified) | - | - | - | - | - | - | . | .
COC(=O)C1=C(c2ccc(-c3ccccc3)c(F)c2)C[C@@H]2CC[C@H]1N2C(=O)N1CCOCC1 | - | 70.6 | - | - | - | - | - | -
CC(C)(O)/C=C/C(=O)C(C)(O)C1C(O)CC2(C)C3CC=C4C(C=C(O)C(=O)C4(C)C)C3(C)C(=O)CC12C (stereo unspecified) | - | 44 | 67 | 75 | - | . | 61 | 65
CC(N)C(=O)NC1C2C(=C(O)CC(O)C2O)C(=O)OC1(C)C(Cl)Cl (stereo unspecified) | 96.8 | 76.4 | 91.0 | 64.5 | 93.3 | . | - | 57.0
C[C@H]1CC[C@@H]2[C@@H](C)[C@H]3[C@H](C[C@H]4[C@@H]5CC=C6C[C@@H](O[C@@H]7O[C@H](CO)[C@H](O)[C@H](O[C@@H]8O[C@H](CO)[C@@H](O)[C@H](O)[C@H]8O)[C@H]7O[C@@H]7O[C@@H](C)[C@H](O)[C@@H](O)[C@H]7O)CC[C@]6(C)[C@H]5CC[C@]34C)N2C1 | - | - | - | - | - | - | . | .
CC(=Nc1c(C)n(C)n(-c2ccccc2)c1=O)c1c(O)n(Cc2ccccc2)c(=O)[nH]c1=O | - | - | - | - | - | - | . | .

Screening data (PubChem)
